Measurements reported in paper PMC12864922, “TDP-43 directly inhibits mRNA accumulation in neurites through modulation of mRNA stability”.
Whole data set: some 9,900 sequences, median “r (bound/input frequency ratio)” near 0.7, cut for the highest 2% near 6.5. This excerpt belongs to a sample that is enriched for the highest values.

B1: ENSMUSG00000061578.853|Ksr2 (ssRNA)
RNA: GGGAGUUCUACAGUCCGACGAUCGCUUCGAUAUCCGCAUGCUAAAGCAAAGAGCAAUACAGGAAAAGGUCAGGGGUGAGAUGUGUCAUUGCCACUUCCUCCAGCUAGGACCUUUGAGCAUCACAUUGUGAAGCCAUCCAGGGACUUGGGGGUUAGGUCAGAGGUAUCAAUACAUCUCCGGAAACAUCGUCACAGAUACCUAGAGGUACUUCAUUGAUCCCUUGAAAAGCAUGUCUUAAUUCUGUUAAGAUGUCAAUCAAGAUUACACAUCUCACUGCUUCACAGGCCAUCAGGGCCCCAUUCUCUCUUGCGGUCGCACUAGUGUGGAAUUCUCGGGUGUCAAGG
B2: ENSMUSG00000022095.185|Fam160b2|225:238;240:260 (ssRNA)
RNA: GGGAGUUCUACAGUCCGACGAUCGCUUCGAUAUCCGCAUGCUAUUACCUCACAACAGGCCUGCAGUUGUUGGCUUCCCUCCUGGGCAAGGAGGAGCAGGCCAGAGCCCCUUUUGCUUCCUUUUCCUGCCCAUGCCACCUCUCGAAGCCGGGCACAGGUUGCCAGGAGGUGACAUGAAAGAGGAGGAAACUCCAUGACCUCUACAUCCCCCGCAGUCCUCCCAGCGGGGGAGGACUUCUCUGCUGCUCCGAAGAACAUCAUGCACUCCACACACACACACACACACACACACACACACACACACCUCUUGCGGUCGCACUAGUGUGGAAUUCUCGGGUGUCAAGG
B3: ENSMUSG00000022095.181|Fam160b2 (ssRNA)
RNA: GGGAGUUCUACAGUCCGACGAUCGCUUCGAUAUCCGCAUGCUAAGAGCACUCGGGCGGCGCCAGGCAUUACCUCACAACAGGCCUGCAGUUGUUGGCUUCCCUCCUGGGCAAGGAGGAGCAGGCCAGAGCCCCUUUUGCUUCCUUUUCCUGCCCAUGCCACCUCUCGAAGCCGGGCACAGGUUGCCAGGAGGUGACAUGAAAGAGGAGGAAACUCCAUGACCUCUACAUCCCCCGCAGUCCUCCCAGCGGGGGAGGACUUCUCUGCUGCUCCGAAGAACAUCAUGCACUCCUGUGUGUGUGUGCUCUUGCGGUCGCACUAGUGUGGAAUUCUCGGGUGUCAAGG
B4: ENSMUSG00000022095.187|Fam160b2|213:226;228:260 (ssRNA)
RNA: GGGAGUUCUACAGUCCGACGAUCGCUUCGAUAUCCGCAUGCUAAGGCCUGCAGUUGUUGGCUUCCCUCCUGGGCAAGGAGGAGCAGGCCAGAGCCCCUUUUGCUUCCUUUUCCUGCCCAUGCCACCUCUCGAAGCCGGGCACAGGUUGCCAGGAGGUGACAUGAAAGAGGAGGAAACUCCAUGACCUCUACAUCCCCCGCAGUCCUCCCAGCGGGGGAGGACUUCUCUGCUGCUCCGAAGAACAUCAUGCACUCCACACACACACACACACACACACACACACACACACACACACACACACACCUCUUGCGGUCGCACUAGUGUGGAAUUCUCGGGUGUCAAGG
B5: ENSMUSG00000022095.197|Fam160b2 (ssRNA)
RNA: GGGAGUUCUACAGUCCGACGAUCGCUUCGAUAUCCGCAUGCUAUUCCUUUUCCUGCCCAUGCCACCUCUCGAAGCCGGGCACAGGUUGCCAGGAGGUGACAUGAAAGAGGAGGAAACUCCAUGACCUCUACAUCCCCCGCAGUCCUCCCAGCGGGGGAGGACUUCUCUGCUGCUCCGAAGAACAUCAUGCACUCCUGUGUGUGUGUGUGAGUGUGUGUGUGUGUGUGUGUGUGUGUGUGUGUGUAUGUGUGUGUAUAUGUGUGUGUGUGUGUGUAUGUGUGUGUGUGUGUGUGAGUGAGUGUGCUCUUGCGGUCGCACUAGUGUGGAAUUCUCGGGUGUCAAGG
B6: ENSMUSG00000022095.198|Fam160b2 (ssRNA)
RNA: GGGAGUUCUACAGUCCGACGAUCGCUUCGAUAUCCGCAUGCUAUUCCUGCCCAUGCCACCUCUCGAAGCCGGGCACAGGUUGCCAGGAGGUGACAUGAAAGAGGAGGAAACUCCAUGACCUCUACAUCCCCCGCAGUCCUCCCAGCGGGGGAGGACUUCUCUGCUGCUCCGAAGAACAUCAUGCACUCCUGUGUGUGUGUGUGAGUGUGUGUGUGUGUGUGUGUGUGUGUGUGUGUGUAUGUGUGUGUAUAUGUGUGUGUGUGUGUGUAUGUGUGUGUGUGUGUGUGAGUGAGUGUGUGUGUGCUCUUGCGGUCGCACUAGUGUGGAAUUCUCGGGUGUCAAGG
B7: ENSMUSG00000022095.195|Fam160b2 (ssRNA)
RNA: GGGAGUUCUACAGUCCGACGAUCGCUUCGAUAUCCGCAUGCUAAGCCCCUUUUGCUUCCUUUUCCUGCCCAUGCCACCUCUCGAAGCCGGGCACAGGUUGCCAGGAGGUGACAUGAAAGAGGAGGAAACUCCAUGACCUCUACAUCCCCCGCAGUCCUCCCAGCGGGGGAGGACUUCUCUGCUGCUCCGAAGAACAUCAUGCACUCCUGUGUGUGUGUGUGAGUGUGUGUGUGUGUGUGUGUGUGUGUGUGUGUGUAUGUGUGUGUAUAUGUGUGUGUGUGUGUGUAUGUGUGUGUGUGUGUGCUCUUGCGGUCGCACUAGUGUGGAAUUCUCGGGUGUCAAGG
B8: ENSMUSG00000022095.196|Fam160b2 (ssRNA)
RNA: GGGAGUUCUACAGUCCGACGAUCGCUUCGAUAUCCGCAUGCUAUUUUGCUUCCUUUUCCUGCCCAUGCCACCUCUCGAAGCCGGGCACAGGUUGCCAGGAGGUGACAUGAAAGAGGAGGAAACUCCAUGACCUCUACAUCCCCCGCAGUCCUCCCAGCGGGGGAGGACUUCUCUGCUGCUCCGAAGAACAUCAUGCACUCCUGUGUGUGUGUGUGAGUGUGUGUGUGUGUGUGUGUGUGUGUGUGUGUGUAUGUGUGUGUAUAUGUGUGUGUGUGUGUGUAUGUGUGUGUGUGUGUGUGAGUGCUCUUGCGGUCGCACUAGUGUGGAAUUCUCGGGUGUCAAGG
B9: ENSMUSG00000058297.304|Spock2|17:22 (ssRNA)
RNA: GGGAGUUCUACAGUCCGACGAUCGCUUCGAUAUCCGCAUGCUAAGUGAGGGCAGCCCCCACACACGUGGAAGAGGCUGGGCAGCUAGCUACUGGGGACCUUGUGCUGAGGCUUCCAGGACAAAGCCCCAGUCUGGCUCUCCCCCAGCCUCUCAGGGGCACUGGCUGGUCACAUCCACUGAGUAUUGAUCGGUUGGACUUUAGGGAAGAGCCUCCUCCUUCCCAUUCCUUUCUGCCACCCUGGAAUGGCCACCUUAAUCGUCAUCUCCUCGGGGGGAAUACGGAAAUGUCACCAAGCUCCAUAACUCUUGCGGUCGCACUAGUGUGGAAUUCUCGGGUGUCAAGG
B10: ENSMUSG00000090935.612|Synj2bp (ssRNA)
RNA: GGGAGUUCUACAGUCCGACGAUCGCUUCGAUAUCCGCAUGCUAUUUUCUGUGUGGGUGAUUUCAUUUAAUUAAUUGGACAGUCUAGCCACAGGCAACAAAUAGAAAUAGUAUUUGUAAUUAUAGUCUAUGCCAGGGACUGUCUUAAACUGAUUAGUAACACUAUGACUUACCCUGAGAUCUAAGUAUUGCUAUAAAGAGACUGAAGAGGAGAGAAUAAAGUAUUUUCCUAGGACUACAUAGUUGGUAAAAGAGAAUCAUGAUUUAAACUCUGGACUAUGGAUGGCAGUAUCAGUAAUAUUCCCCUCUUGCGGUCGCACUAGUGUGGAAUUCUCGGGUGUCAAGG
B11: ENSMUSG00000061578.450|Ksr2 (ssRNA)
RNA: GGGAGUUCUACAGUCCGACGAUCGCUUCGAUAUCCGCAUGCUACUUCUAACCUUGUACUGGGACAUCAUCUAUGUCCCCAUCCCCAGAGCUGAAUUAGAGACACCAAGUAGCCUCUUGGGUUGUUUUGUGGGGUGUUCCCCUUGCUGGUCAAAGGAGUGGAAAGCCACCUUGCUGUAAAUGCUCUUGUUUUCUGUAGCAAUCUUGAACUCUUUUUUUUUUUUGUUCGUUUGUUUGUUUGUUUGUUUGUUUGUUUUUUCAAGACAGGGUUUUUCUGUAUAGCCCUGGCUGUCCUGGAACUCAUUCUCUUGCGGUCGCACUAGUGUGGAAUUCUCGGGUGUCAAGG
B12: ENSMUSG00000043670.112|Diras1 (ssRNA)
RNA: GGGAGUUCUACAGUCCGACGAUCGCUUCGAUAUCCGCAUGCUACCGUGACCUCUGACCUGUGGCCUUCCCUGGGUCCAGAACACCCCUGUCCUCUCCUGUCUGCACACCAGGGUGGAUGGGCCCGAGGGCUGGGCCUCAGGCACCAGGCAAUAAACACAGGGCCUGCAGCAAUGCCCUGGCCACCCCGAGUACCACCUCUGGAAUAGCAGACGCCCACAGCACAAGCCCAGGACUGUCCCUUCAGGGGAGGCACACUGGAACCCUGAACUUGGAGUGUGGAGUGGCUGCCUGGACACUGCCCACUCUUGCGGUCGCACUAGUGUGGAAUUCUCGGGUGUCAAGG
B13: ENSMUSG00000090935.544|Synj2bp (ssRNA)
RNA: GGGAGUUCUACAGUCCGACGAUCGCUUCGAUAUCCGCAUGCUAUUGUUGAUCUAAAUAAAAAAUAUCAUUGGUAGAAGUUUUACUUUGGUUGAUAAGGAUUCUGAUAACAUUUGGGUCUCCUUAGGAAAGAAACACUUAACUAAAACAUUUAAGUUUUAGGCAAAUACUGUAAUAUUUCACUCUUAGUUAUAUGAAAACUAAAUGAGAUGUUGAGAAUCUAUAUAGAUUAUUCAAAUUUUAUGUUUCUUAUAGACUGACUCAAAUAUUCCUACCACCUUAAAAUUAUAUAUGAUGCACCUACCCUCUUGCGGUCGCACUAGUGUGGAAUUCUCGGGUGUCAAGG

molecular target: TDP-43 (Homo sapiens, UniProt Q13148 1-414); assay: RNA Bind-n-Seq with designed 260-mer pool; 25 mM Tris-HCl, 150 mM KCl, 3 mM MgCl2, BSA (printed 500 mg/mL), 20 units/mL SUPERase IN; pH not stated; 500 nM RNA pool, 1 h, 4 C; TDP-43 5, 50, 500 nM; high values mean tight binding; settings: protein: recombinant; tags: SBP (GST cleaved off with PreScission; pGEX-GST-SBP)
Summary of the method: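 Streptavidin beads captured recombinant SBP-tagged TDP-43 at 5, 50 or 500 nM, and the beads were incubated for 1 h at 4 °C with 500 nM of an in vitro-transcribed pool of 260-nt 3′ UTR oligos in 25 mM Tris-HCl, 150 mM KCl, 3 mM MgCl2, BSA and SUPERase IN. After washing, bound RNA was eluted with biotin, reverse transcribed, PCR-amplified and sequenced. Binding is reported as R, the mapped-read-normalized abundance of each oligo in the bound sample divided by its abundance in the input. Two independent protein batches served as duplicates.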

Chain of TDP-43 (Q13148 whole entry): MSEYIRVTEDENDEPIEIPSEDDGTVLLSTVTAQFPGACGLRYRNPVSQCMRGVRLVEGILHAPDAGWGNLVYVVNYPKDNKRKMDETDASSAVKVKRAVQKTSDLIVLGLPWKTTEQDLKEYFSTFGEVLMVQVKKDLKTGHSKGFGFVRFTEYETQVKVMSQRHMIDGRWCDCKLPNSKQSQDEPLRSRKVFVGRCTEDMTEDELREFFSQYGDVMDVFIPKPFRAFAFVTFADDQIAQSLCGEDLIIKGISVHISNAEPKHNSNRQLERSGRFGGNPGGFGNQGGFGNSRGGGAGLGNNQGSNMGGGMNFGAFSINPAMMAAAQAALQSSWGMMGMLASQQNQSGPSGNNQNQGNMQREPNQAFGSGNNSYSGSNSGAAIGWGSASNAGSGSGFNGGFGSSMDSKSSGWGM

Row | Binder | binding signal
1 | B1 | 0.223 R (bound/input frequency ratio)
2 | B2 | 2.7 R (bound/input frequency ratio)
3 | B3 | 0.283 R (bound/input frequency ratio)
4 | B4 | 1.89 R (bound/input frequency ratio)
5 | B5 | 6.5 R (bound/input frequency ratio)
6 | B6 | 10 R (bound/input frequency ratio)
7 | B7 | 9.34 R (bound/input frequency ratio)
8 | B8 | 6.8 R (bound/input frequency ratio)
9 | B9 | 0.535 R (bound/input frequency ratio)
10 | B10 | 0.0897 R (bound/input frequency ratio)
11 | B11 | 2.73 R (bound/input frequency ratio)
12 | B12 | 0.898 R (bound/input frequency ratio)
13 | B13 | 0.0172 R (bound/input frequency ratio)
